Common to all, as to assay: NCI-60 one-dose screen, 48 h (100 = growth as untreated, 0 = no growth, -100 = all killed)
Conditions in all cases: 10 µM unless noted

In assay [1] the test system is SR leukemia.
The test system of assay [2] is RPMI-8226 leukemia.
Assay [3] relates to OVCAR-8 ovarian.
The subject of assay [4] is OVCAR-5 ovarian.
Assay [5] has as its system OVCAR-4 ovarian.
Assay [6] concerns SK-OV-3 ovarian.
Assay [7] relates to IGROV1 ovarian.
In assay [8] the test system is OVCAR-3 ovarian.
Assay [9] concerns HS 578T breast.
For assay [10], the system named is NCI/ADR-RES ovarian.
Assay [11] deals with T-47D breast.
Assay [12] relates to BT-549 breast.
Assay [13] deals with MDA-MB-435 melanoma.
For assay [14], the system named is SW-620 colon.
Assay [15] concerns MCF7 breast.
The test system of assay [16] is HCT-116 colon.
Assay [17] relates to HCC-2998 colon.
The subject of assay [18] is KM12 colon.

This is part of a sample that, as a whole, favours compounds with a hit. Of some 83,000 tested, about 20% had one in any assay.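 A percent growth of 40 corresponds to 60% growth inhibition; 0 means no net growth; -100 means all cells died. Active threshold: below 10.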 A number with no mark means an inactive call. Calls of active or inactive are those of the source.

For `NS(=O)(=O)c1ccc(-n2cc(CN3CCNCC3)nn2)cc1`, the growth is 100% in [1]; 110% in assay [2]; 110% in assay [3]; 106% in [4]; 105% in [5]; 110% in assay [6]. The growth in assay [7] was 112%; in [8] it was 111%; in [9], 111%; in assay [10], 111%; in [11], 107%; in [12], 110%. Moreover, the growth in assay [13] is 106%; in [14], 109%; in assay [15], 98.9%; in [16], 107%; in assay [17] it was 101%; in assay [18] it was 105%.

In the case of `CCCCCc1ccc(S(=O)(=O)Nc2cc(-c3csc(NC(=O)CN4CCN(C)CC4)n3)ccc2N2CCN(C)CC2)cc1`, the growth in assay [1] is -40.7% (active); in assay [2] it was -28.5% (active); in [3], 19.5%; in [4] it was 18.4%; in assay [5], -44.3% (active); in [6], 18.2%. Also, the growth in [7] was 7.21% (active); in assay [8], -34.7% (active); in assay [9], -24.3% (active); in assay [10], 19.1%; in assay [11], -49.9% (active); in assay [12], 77.5%. For the same compound, the growth in [13] was -78.6% (active); in assay [14], -55.1% (active); in assay [15], -85.9% (active); in assay [16], -70.9% (active); in assay [17], -25.2% (active); in assay [18], 38.9%.

For `Clc1cccc(/C=N/Nc2nc(N/N=C/c3cccc(Cl)c3Cl)nc(N3CCCCC3)n2)c1Cl`, the growth in assay [1] is 33.4%; in [2] it was 93.4%; in assay [3], 72.9%; in assay [4], 94%; in assay [5] it was 71.5%; in assay [6] it was 105%. Moreover, the growth in [7] is 79.6%; in assay [8], 8.19% (active); in assay [9], 85%; in [10] it was 67.4%; in assay [11], 48.3%; in assay [12], 97.3%. The growth is 68.8% in [13]; 42.6% in assay [14]; 71.2% in assay [15]; 48.8% in assay [16]; 97.4% in [17]; 67.2% in [18].

Consider `C=CCn1c(SCC(=O)Nc2ccc(C(=O)/C=C/c3cc(OC)c(OC)c(OC)c3)cc2)nnc1-c1c[nH]c2ccccc12`, for which the growth is 1.35% (active) in assay [1]; -35.2% (active) in [2]; 37.8% in assay [3]; 32.1% in assay [4]; 59.4% in assay [5]; 75.3% in assay [6]. In addition, the growth is -26% (active) in assay [7]; 6.15% (active) in assay [8]; 38.8% in assay [9]; 88.9% in assay [10]; 49% in assay [11]; 47.2% in assay [12]. Also, the growth in [13] is 5.25% (active); in [14], -0.994% (active); in [15], -30.8% (active); in [16], -66.1% (active); in assay [17], -28% (active); in assay [18], 30.4%.

Consider `N#Cc1cccc(NC(=O)c2cc(-c3ccc(F)cc3F)ccc2O)c1`, for which the growth was 27.3% in assay [1]; -8.42% (active) in assay [2]; 10.8% in assay [3]; 14.6% in assay [4]; 8.85% (active) in assay [5]; 5.89% (active) in assay [6]. Moreover, the growth in [7] was 13.2%; in [8], 9.74% (active); in [9] it was 3.15% (active); in assay [10], 4.64% (active); in assay [11] it was 7.54% (active); in [12], -0.215% (active). Besides, the growth in assay [13] is 2.73% (active); in [14], 13.4%; in [15] it was 2.47% (active); in [16], 5.45% (active); in assay [17], 22.7%; in assay [18] it was 2.94% (active).

On to `COc1ccc(/C=C(/C)c2ccc3ccc(OC)cc3[o+]2)c(O)c1`, for which the growth in assay [1] is 14.9%; in [2] it was 58.4%; in [3], 80.5%; in [4] it was 98.5%; in assay [5] it was 84.5%; in assay [6], 98.6%. The growth in [7] is 58%; in [8], 35.1%; in assay [9], 98.7%; in [10] it was 45.3%; in assay [11] it was 69.7%; in assay [12] it was 87.9%. The growth was 38% in [13]; 30.1% in assay [14]; 30.7% in assay [15]; 50.7% in assay [16]; 114% in assay [17]; 71.6% in [18].

For the compound `O=C(CCn1c[n+](CC(=O)c2ccc(F)cc2)c2ccccc21)Nc1cccc2cccnc12`, the growth was 79.5% in assay [1]; 35.1% in assay [2]; 86.9% in assay [3]; 79.6% in assay [4]; 52.3% in assay [5]; 88.2% in assay [6]. The growth was 39.4% in [7]; 55.4% in assay [8]; 84.5% in assay [9]; 96.5% in assay [10]; 53.9% in [11]; 69.9% in [12]. For the same compound, the growth was 79% in assay [13]; 92.3% in assay [14]; 68% in assay [15]; 53.1% in assay [16]; 87% in assay [17]; 76% in assay [18].

In the case of `Cc1ccc2c(c1)Oc1nc(N)c(C#N)c(N)c1C2Sc1ccc(F)cc1` (configuration not stated), the growth in [1] is -15.6% (active); in assay [2], -24.1% (active); in [3], -99.4% (active); in [4], -93.5% (active); in [5] it was -99.3% (active); in [6] it was -94.5% (active). Besides, the growth in assay [7] is -91.3% (active); in assay [8], -88.1% (active); in assay [9], -38.1% (active); in [10], -89.4% (active); in assay [11], -47.1% (active); in assay [12], -88.4% (active). The growth in assay [13] is -93.6% (active); in [14], -63.6% (active); in assay [15], -59.7% (active); in assay [16] it was -89.9% (active); in assay [17], -90.9% (active); in assay [18], -91.4% (active).

For the compound `O=C(CCn1c[n+](CC(=O)c2ccc(-c3ccccc3)cc2)c2ccccc21)Nc1cccc2cccnc12`, the growth in [1] was 9.22% (active); in assay [2], 3.25% (active); in assay [3] it was 52.5%; in assay [4] it was 81.9%; in assay [5], 24.8%; in assay [6], 74.9%. In addition, the growth in assay [7] is 10.5%; in assay [8], 28.5%; in assay [9], 62.8%; in assay [10], 99.1%; in assay [11] it was 21.6%; in [12], 53.7%. The growth is 32.2% in assay [13]; 65.2% in assay [14]; 19.8% in assay [15]; 56% in [16]; 38.9% in assay [17]; 14.5% in [18].

The values above are taken from PubChem BioAssay (NCI).
